# From publication PMC5540273 (PLoS ONE, 2017)
# Legend:
# Settings in all cases: concentration: 1 μM, replicates: in singlicate; n = 1
# [1] = test system: MAP3K15
# [2] = test system: MAP3K1
# [3] = test system: MAP3K2
# [4] = test system: MAP3K3
# [5] = test system: MAP3K4
# [6] = test system: MAP4K2
# [7] = test system: MAP4K3
# [8] = test system: MAP4K4
# [9] = test system: MAP4K5
# [10] = test system: MAPKAPK2
# [11] = test system: MAPKAPK5
# [12] = test system: MARK1
# [13] = test system: MARK2
# [14] = test system: MARK3
# [15] = test system: MARK4
# [16] = test system: MAST1
# [17] = test system: T1, MEK1
# T1 construct: gene MAP2K1
# [18] = test system: T2, MEK2
# T2 construct: gene MAP2K2
# [19] = test system: T3, MEK3
# T3 construct: gene MAP2K3
# [20] = test system: T4, MEK4
# T4 construct: gene MAP2K4
# 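Note: KINOMEscan kinase panel screen.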
Compound,%Inh [1] [%],%Inh [2] [%],%Inh [3] [%],%Inh [4] [%],%Inh [5] [%],%Inh [6] [%],%Inh [7] [%],%Inh [8] [%],%Inh [9] [%],%Inh [10] [%],%Inh [11] [%],%Inh [12] [%],%Inh [13] [%],%Inh [14] [%],%Inh [15] [%],%Inh [16] [%],%Inh [17] [%],%Inh [18] [%],%Inh [19] [%],%Inh [20] [%]
CSc1ccc(NC2=C(c3ccc(Cl)cc3)C(=O)NC2=O)cc1 [SB-317658],0,0,1,29,37,12,1,16,17,1,0,3,0,28,21,23,3,6,0,0
Cc1nn2c(=O)cc(N3CCO[C@H](C)C3)nc2n1Cc1cccc(Cl)c1Cl [GSK2373693],22,66,7,0,4,0,4,17,10,12,0,0,0,0,0,0,0,0,10,27
Cl.Cl.NC(CNC(=O)c1cc(Br)c(-c2ccnc3[nH]ccc23)s1)c1ccccc1 (centres unmarked) [GSK1322949],16,14,27,15,3,56,20,53,4,0,0,0,22,0,0,29,0,0,74,57
Fc1cc(Cl)ccc1Nc1ccnc2cc(-c3ccc(CN4CCSCC4)o3)ccc12 [GW560106],0,6,0,0,0,0,8,40,50,5,0,5,0,0,21,34,53,35,0,3
Cc1ccc(O)cc1Nc1ccnc2ccc(C(C)(C)C)cc12 [GW856805],26,27,32,31,23,43,0,0,4,0,0,36,20,21,37,69,17,21,67,42
COc1cc(Nc2nccc(N3CCC(NS(=O)(=O)c4ccc(NC(C)=O)cc4)CC3)n2)cc(OC)c1OC [GSK1379825],0,11,18,0,31,0,40,68,53,0,0,14,1,0,15,13,0,0,6,14
Cl.O=C(Nc1ccc(Oc2ccc3[nH]c(NC(=O)c4ccco4)nc3c2)cc1)Nc1cc(C(F)(F)F)ccc1F [GW683134],0,27,7,0,0,0,17,24,32,93,0,0,0,0,6,8,0,0,0,10
CC(C)NCC(Cc1ccccc1)NC(=O)c1cc(Br)c(-c2ccnc3[nH]ccc23)s1.Cl.Cl (centres unmarked) [GSK1383281],0,0,34,0,0,0,0,27,0,0,0,11,31,60,0,0,0,0,87,39
COc1ccc(C)c(Nc2ccnc(Nc3ccc(-c4cnc[nH]4)cc3)n2)c1.Cl [GW784041],0,0,0,28,18,0,6,23,19,0,0,9,0,14,24,0,31,55,0,0
CCn1cnc2c(NCc3ccccc3)ncnc21 [SKF-96418],22,16,14,0,2,0,0,0,0,0,0,3,0,27,14,67,20,37,40,23
Cl.N#CCc1ccc(Nc2nccc(Nc3ccc(Oc4ccccc4)cc3)n2)cc1 [GW639905],21,11,0,0,10,0,0,99.1,100,0,0,0,0,0,0,0,2,12,0,22
CCNC(=O)/C=C/c1n[nH]c2cc(Sc3ccccc3C(=O)NC)ccc12,5,38,20,30,3,30,65,39,24,12,18,0,34,0,3,0,17,18,14,0
CN(c1ccc(NC(=O)Nc2cccc(Cl)c2)cc1)c1ccnc(N)n1.Cl [GW830707],0,0,0,23,0,10,0,0,16,0,0,0,0,43,5,84,16,23,0,0
Cc1cccc(Nc2nc(N[C@H]3CCCC[C@H]3N)ncc2C(N)=O)c1.Cl [GSK986310],16,17,84,71,0,98.4,31,74,34,19,0,5,37,0,13,0,8,19,88,69
COc1cc(Nc2nccc(N3CCC(NC(=O)Nc4ccc5c(c4)OCO5)C3)n2)cc(OC)c1OC (centres unmarked) [GSK1379766],0,8,0,0,29,17,0,0,0,0,0,4,0,0,1,0,0,0,2,8
CN(c1ccc2c(c1)nc(NCc1ccccc1)n2C)c1ccnc(Nc2ccc(CS(C)(=O)=O)cc2)n1.Cl [GW811603],13,0,0,56,0,0,33,2,0,0,0,30,0,0,5,31,0,0,51,34
Cc1ccc(-c2ccc3occ(-c4ccc(S(C)=O)cc4)c3c2)nn1 (centres unmarked),0,0,0,0,0,0,0,0,0,0,0,0,14,16,4,0,0,4,0,0
Cn1cc(-c2ccc3c(c2)CCN3C(=O)Cc2cc(F)cc(F)c2F)c2c(N)ncnc21 [GSK2634140],7,10,87,50,80,0,78,0,81,7,0,0,0,0,0,0,0,0,0,37
COc1ccc(NC(=O)c2ccoc2)cc1-c1ccc(C(=O)NCC2CC2)cc1 [GW810437],4,13,9,0,6,10,0,0,7,0,0,17,0,47,18,56,13,24,36,0
